The record followed here is the supplement of paper PMC6555819.

For one assay, the system named is LXRa homodimer (NR concentration 270 nM). In words: PBM binding z-score (relative to random genomic background probes); higher = stronger binding; sequences stand for … in GC…GCGATTGACAGCGTAGAATGAAGG
The gist of the method:
(§1)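 Custom Agilent 4×180K protein-binding microarrays carried double-stranded probes. Their 34-nt variable regions held direct-repeat seeds, single-nucleotide variants, half-site ablations and random human genomic background sequences. Arrays were incubated 1 h with ligand-free nuclear receptor dimers in PBS pH 7.4, 2% milk, 0.02% Triton X-100, 1 mM DTT, 0.2 mg/mL BSA and 0.4 mg/ml salmon testes DNA. Antibodies against each partner (one per run) detected binding, and scanned fluorescence was regression-normalized. Binding z-scores use random background probes as reference.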
In the case of TGAATGAGGTTACAAGATCAGGGAACGTTGCAAA, the PBM binding z-score was -0.302.

For CCTCGGAGGACAGAAGGACAGAGCTGTCCGCTTT, the PBM binding z-score was -0.63.

Regarding ATCCAAAGGTCGTGAGGTGAGTATACAGAAAGGC, the PBM binding z-score is 0.975.

CCTTACGGGTGACGAGGTTATAGCACGACGAGCG gave a PBM binding z-score of -0.00764.

In turn, CCGACTGGGGCAAGGTTACGATAACGCACAGCCA came in with a PBM binding z-score of -0.354.

Regarding TATACAGGGTGAAAGGCCAGAGTACGAATGTCGA, the PBM binding z-score is -0.157.

CAAACTAGATCAAAGGTCAAAGTCGAGCCAACCA yielded a PBM binding z-score of 5.07.

Sequence TCTTGTAGATCAACCAGGTTAAGAAAGCCTGAGT came in with a PBM binding z-score of -0.188.

Consider TTAATGAGGTTAAAGATCAGGGAACGTGGCGTCG, for which the PBM binding z-score was found to be 0.612.

ACTCGGCGGACAAAGGTCAGAGCTACGCCAGTGA: the PBM binding z-score amounted to 1.32.

For TCTATGAGTTGATTAGGGCAACCGAAACAGCGGA, the PBM binding z-score was -0.0686.

ATCTCTAGGTAACGAAGTTCAGTGAATGCCGAAC yielded a PBM binding z-score of 0.427.

CTCGAAAGGTCGGTTGAGTTGAGTATACGGATAA yielded a PBM binding z-score of 0.18.

In the case of ACTATTAGTTGATTTAGGGCAACCGATACGACGC, the PBM binding z-score came to 0.44.

Take AGAATGAGGTTATTGAGATCAGGGAATTGCGGTC: the PBM binding z-score was 0.125.

In turn, ATCTCTAGGTAAGACTCAGTTCAGTGAAGAACGC had a PBM binding z-score of 0.614.

For CCTATTAGTTGACCATACGGGCAACCGAAGCTCG, the PBM binding z-score came to 0.419.

TTACCAAGGTGAAAGGTCCTTGATGCACGCCTTG displayed a PBM binding z-score of -0.388.

Take CCTAGTTGGTCCAGGTCACACACGCTATAGGTAC: the PBM binding z-score was 1.52.

In the case of CCTCGGAGGACAGGAGGTCAGAGCTGTCCGCTTT, the PBM binding z-score is 0.686.

On to GTACCAAGGTGAATAGATCGTTGATGAGTAGGCG, for which the PBM binding z-score was -0.179.

In turn, CCTACTGGGCCACGAAAGGTCGTTGATTCAGTGA had a PBM binding z-score of 0.373.

CAAACTGGGTCACCGGAAGGTCAAAGTCCGCATG displayed a PBM binding z-score of 3.33.

TCTCGGAGGACACGCAGGTCAGAGCTTTCCAGAG yielded a PBM binding z-score of -0.198.

Consider CCGAGTAGGTTATCGGGCATTCAGGCAACGGTGA, for which the PBM binding z-score was found to be 0.154.

In turn, TCTTGTAGGTCAACAGGAGGTTAAGAAAGATCGA yielded a PBM binding z-score of 1.77.

In turn, TGAATTAGGTTAAAGATCAGGGAACGTGGCGTCG had a PBM binding z-score of 0.0716.

The sequence ATTCAAAGTTCATCTAGGTAACGTAAGATATGCT displayed a PBM binding z-score of 6.17.

As for TAGCCTAGGTGATGCGGGCCAGTATAGTGTCGGC, the PBM binding z-score was -0.841.

In the case of TAGCCTAGGTCCTGGGCCAGTATACCACGCGAAC, the PBM binding z-score is -0.796.

CCTATTAGTTGACCATAAGGGCAAGCGAAGCTCG displayed a PBM binding z-score of 0.254.

On to GGAACGCGGGCAAGTTGATAGCAGAGTTTGATGG, for which the PBM binding z-score is -0.597.

The sequence TCATATAGGTAATACAGGTGAATGTCGGCATCTA had a PBM binding z-score of 0.495.

ATCGAAAGGTCGACGAGGTGAGTTTACACCGTTT had a PBM binding z-score of 0.17.

ATATGTAGGTTATCGGGTCATTCAGTTTGCGCAT came in with a PBM binding z-score of 2.11.

In the case of ACAGACAGGTGAGTGAAGGTAACGCAGCTGGACG, the PBM binding z-score is -0.468.

Consider CGTCCAAGGTCAGCAGATCAGTGAAAGCGACGTG, for which the PBM binding z-score was -0.179.

With AGAATGAGGTTACCAAAGATCCGGGAAACGCTTG, the PBM binding z-score is -0.0971.

As to AGAACGAGGGCAATGAGTTGCTAGCACGGGTGGC, the PBM binding z-score is -0.614.

CAAACTAGGTCAAAGGTAAAAGTCGAGCCAACCA registered a PBM binding z-score of 0.676.

The subject of another assay is LXRb:RXRa (NR concentration 270 nM, RXRa partner concentration 90 nM). The assay is described as above. The gist of the method:
as §1
The sequence TGAATGAGGTTACAAGATCAGGGAACGTTGCAAA displayed a PBM binding z-score of 1.34.

In the case of CCTCGGAGGACAGAAGGACAGAGCTGTCCGCTTT, the PBM binding z-score is -0.942.

The sequence ATCCAAAGGTCGTGAGGTGAGTATACAGAAAGGC gave a PBM binding z-score of 3.77.

In turn, CCTTACGGGTGACGAGGTTATAGCACGACGAGCG yielded a PBM binding z-score of 0.572.

In the case of CCGACTGGGGCAAGGTTACGATAACGCACAGCCA, the PBM binding z-score amounted to 0.677.

The sequence TATACAGGGTGAAAGGCCAGAGTACGAATGTCGA had a PBM binding z-score of 1.08.

CAAACTAGATCAAAGGTCAAAGTCGAGCCAACCA displayed a PBM binding z-score of 5.77.

As to TCTTGTAGATCAACCAGGTTAAGAAAGCCTGAGT, the PBM binding z-score came to 0.429.

Take TTAATGAGGTTAAAGATCAGGGAACGTGGCGTCG: the PBM binding z-score worked out at 2.28.

ACTCGGCGGACAAAGGTCAGAGCTACGCCAGTGA: the PBM binding z-score came out at 2.86.

TCTATGAGTTGATTAGGGCAACCGAAACAGCGGA had a PBM binding z-score of 0.151.

On to ATCTCTAGGTAACGAAGTTCAGTGAATGCCGAAC, for which the PBM binding z-score came out at 0.411.

CTCGAAAGGTCGGTTGAGTTGAGTATACGGATAA showed a PBM binding z-score of 1.5.

With ACTATTAGTTGATTTAGGGCAACCGATACGACGC, the PBM binding z-score came to 0.0865.

For AGAATGAGGTTATTGAGATCAGGGAATTGCGGTC, the PBM binding z-score came to 1.34.

Regarding ATCTCTAGGTAAGACTCAGTTCAGTGAAGAACGC, the PBM binding z-score turned out to be 0.261.

CCTATTAGTTGACCATACGGGCAACCGAAGCTCG registered a PBM binding z-score of 0.323.

The sequence TTACCAAGGTGAAAGGTCCTTGATGCACGCCTTG registered a PBM binding z-score of 1.06.

CCTAGTTGGTCCAGGTCACACACGCTATAGGTAC yielded a PBM binding z-score of 2.41.

The sequence CCTCGGAGGACAGGAGGTCAGAGCTGTCCGCTTT had a PBM binding z-score of 1.2.

GTACCAAGGTGAATAGATCGTTGATGAGTAGGCG yielded a PBM binding z-score of -0.113.

Sequence CCTACTGGGCCACGAAAGGTCGTTGATTCAGTGA displayed a PBM binding z-score of 1.5.

CAAACTGGGTCACCGGAAGGTCAAAGTCCGCATG gave a PBM binding z-score of 5.

TCTCGGAGGACACGCAGGTCAGAGCTTTCCAGAG had a PBM binding z-score of 0.321.

Sequence CCGAGTAGGTTATCGGGCATTCAGGCAACGGTGA returned a PBM binding z-score of -0.0205.

TCTTGTAGGTCAACAGGAGGTTAAGAAAGATCGA gave a PBM binding z-score of 3.93.

The sequence TGAATTAGGTTAAAGATCAGGGAACGTGGCGTCG showed a PBM binding z-score of 0.548.

As to ATTCAAAGTTCATCTAGGTAACGTAAGATATGCT, the PBM binding z-score turned out to be 3.99.

For the sequence TAGCCTAGGTGATGCGGGCCAGTATAGTGTCGGC, the PBM binding z-score is -1.2.

Turning to TAGCCTAGGTCCTGGGCCAGTATACCACGCGAAC, the PBM binding z-score is -0.85.

The sequence CCTATTAGTTGACCATAAGGGCAAGCGAAGCTCG displayed a PBM binding z-score of 0.218.

Regarding GGAACGCGGGCAAGTTGATAGCAGAGTTTGATGG, the PBM binding z-score is -1.24.

TCATATAGGTAATACAGGTGAATGTCGGCATCTA: the PBM binding z-score turned out to be 0.986.

ATCGAAAGGTCGACGAGGTGAGTTTACACCGTTT registered a PBM binding z-score of 2.95.

ATATGTAGGTTATCGGGTCATTCAGTTTGCGCAT: the PBM binding z-score amounted to 3.16.

Consider ACAGACAGGTGAGTGAAGGTAACGCAGCTGGACG, for which the PBM binding z-score is -0.215.

CGTCCAAGGTCAGCAGATCAGTGAAAGCGACGTG returned a PBM binding z-score of 2.21.

As for AGAATGAGGTTACCAAAGATCCGGGAAACGCTTG, the PBM binding z-score worked out at 1.33.

On to AGAACGAGGGCAATGAGTTGCTAGCACGGGTGGC, for which the PBM binding z-score was -0.476.

CAAACTAGGTCAAAGGTAAAAGTCGAGCCAACCA showed a PBM binding z-score of 3.51.
